The campaign covered roughly 310,000 compounds. About 970 (0.31%) were called active. This is one part of a sample in which actives are shown more often than they occur. Unmarked numbers belong to inactive results.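 How the source made its calls: active means every replicate shows inhibition above about 80%, whatever the replicate mean (limit read from the data); inconclusive means mean inhibition reaches the set limit but some replicate falls short; inactive means the rest.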

What is called inhibition is the drop in the measured response relative to a control, in per cent.

This experiment can be described thus: growth inhibition of PfHsp90-expressing yeast, primary screen, antimalarial PfHsp90 inhibitor project, S. cerevisiae, BacTiter-Glo luminescence, single point, set 2 (AID 504621).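 Further: yeast relying on Plasmodium falciparum Hsp90 in place of its own; 0% = DMSO neutral controls and 100% = 20 µM radicicol positive controls.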 Particulars: BacTiter-Glo ATP, 48 h, at 9.4 µM, stronger effect = higher value.
Regarding `CC1CC=CCC12C(=O)NC(=S)NC2=O` (centres undefined), the inhibition is 3.23%.

For `O=C(c1ccccc1)C(O)(CN1CCCCC1)c1ccccc1` (centres undefined), the inhibition is 8.04%.

On to `CCC(C)(O)C(=O)OC1C(=O)OC2CC3C(C)=CC(=O)C(O)C3(C)C3C4(O)OCC23C1C(C)C4O` (centres undefined), for which the inhibition was -25.9%.

In the case of `COC1C(O)C(C)OC(OC2CCC3(C=O)C(CCC4C3CCC3(C)C(C5=CC(=O)OC5)CCC43O)C2)C1O` (centres undefined), the inhibition is -24.6%.

On to `CN(C)CC1Oc2ccccc2OC1(O)c1ccccc1` (centres undefined), for which the inhibition is 102% (active).

With `CC(=O)OC1C2(CC3N4C(=O)C5(CO)SSC4(CC31O)C(=O)N5C)OC(C)C(C)(C)C2=O` (centres undefined), the inhibition was 11.7%.

Consider `CC(CC(C#N)(c1ccccc1)c1ccccc1)N1CCCCC1` (centres undefined), for which the inhibition is 13.9%.

Turning to `CC(=O)C1(O)CCC2C3CCC4=C(Cl)C(=O)CCC4(C)C3CCC21C` (centres undefined), the inhibition is 7.87%.

Turning to `CCCCCCCCCCCCn1ccc(=N)cc1`, the inhibition was 93.6% (active).

As for `CC1C(=O)OC2CCN3CC=C(COC(=O)C(C)(O)C1(C)O)C23` (centres undefined), the inhibition is 11.4%.

With `CC12CCC3C(CCC4CC(=O)CCC43C)C1CC(=NO)C2=O` (centres undefined), the inhibition was -28.6%.

Take `CCOC(=O)C1(c2ccccc2)CCN(CC(O)c2ccc(NC(C)=O)cc2)CC1` (centres undefined): the inhibition was -7.12%.

For the compound `CC12CCC(O)CC1CCC1C2CCC2(C)C(C(=O)CC(O)C(F)(F)F)CCC12` (centres undefined), the inhibition was -14.7%.

Take `CCC(=O)OC(Cc1ccccc1)(c1ccccc1)C(C)CN(C)C` (centres undefined): the inhibition was 34.8%.

The record behind these values is PubChem BioAssay AID504621 (Broad Institute, 2011).
